From PubChem BioAssay
ABHD5 PLIN5 PPI: ABHD5-PLIN5 protein interaction inhibition. Q00G26+Q8WTS1. Split G. princeps luciferase complementation, luminescence, 4 h. inhibition, % at 4 µM. hit rate 0.78% among 360,000. AID 602281;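 active = inhibition above the mean inhibition across every tested compound plus 3 SD, cut at about 22% in these data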
Target sequence (Q00G26 whole entry, looked up): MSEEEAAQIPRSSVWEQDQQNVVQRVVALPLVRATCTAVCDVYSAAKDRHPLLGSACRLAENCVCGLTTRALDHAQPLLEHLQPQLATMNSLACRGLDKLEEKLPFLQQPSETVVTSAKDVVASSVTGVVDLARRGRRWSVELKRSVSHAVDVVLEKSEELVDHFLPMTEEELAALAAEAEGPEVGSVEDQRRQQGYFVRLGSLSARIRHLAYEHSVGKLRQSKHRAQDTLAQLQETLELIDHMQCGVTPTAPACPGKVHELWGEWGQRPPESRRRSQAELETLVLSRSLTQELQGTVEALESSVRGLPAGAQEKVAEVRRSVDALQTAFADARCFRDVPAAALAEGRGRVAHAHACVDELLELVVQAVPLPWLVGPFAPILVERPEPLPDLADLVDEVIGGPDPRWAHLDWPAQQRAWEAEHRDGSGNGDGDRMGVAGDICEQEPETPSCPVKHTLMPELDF
Target sequence (Q8WTS1 whole entry, looked up): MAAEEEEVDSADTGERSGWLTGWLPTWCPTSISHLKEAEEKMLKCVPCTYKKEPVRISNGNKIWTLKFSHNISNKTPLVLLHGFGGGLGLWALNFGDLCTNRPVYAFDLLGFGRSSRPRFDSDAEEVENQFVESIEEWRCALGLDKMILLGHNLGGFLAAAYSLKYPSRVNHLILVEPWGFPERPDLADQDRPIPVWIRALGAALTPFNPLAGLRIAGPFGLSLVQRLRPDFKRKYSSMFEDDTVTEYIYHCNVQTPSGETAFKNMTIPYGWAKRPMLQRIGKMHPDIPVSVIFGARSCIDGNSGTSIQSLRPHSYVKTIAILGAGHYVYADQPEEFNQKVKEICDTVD
PfM18AAP inh-1: PfM18AAP enzyme inhibition; hit rate 1.2% among 290,000; inhibition, % at 7.35 µM; recombinant PfM18AAP, H-Glu-NHMec fluorogenic cleavage;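 active = inhibition above the campaign mean inhibition over all tested compounds plus 3 SD, cut at about 28% in these data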
Granule exo inh: blocks lytic granule exocytosis; hit rate 0.66% among 360,000; AID 651702; inhibition, % at 10 µM; TALL-104 LAMP-1 surface exposure, flow cytometry; cells stimulated with thapsigargin and PMA;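 active = inhibition above about 55%, limit read from the data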
Rce1 inhib: inhibitors of yeast Ras-converting enzyme | calls only | Q03530 | yeast membranes, quenched prenylated peptide cleavage fluorescence | hit rate 0.27% among 290,000;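 active = fall in fluorescence gain of 50% or more versus controls, with final raw signal at or below 3038400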
Platelet DG rel: platelet dense granule release activity; AID 1663; inhibition, %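 (compounds screened at 7.5 µM in platelet-rich plasma)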; human platelet-rich plasma, SFLLRN dense granule ATP release, luminescence; hit rate 0.22% among 300,000;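 active = mean replicate score, as percent of positive control, at or above 50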
PfM18AAP inh-2: PfM18AAP inhibition, confirmation; shares compounds with PfM18AAP inh-1; recombinant PfM18AAP, H-Glu-NHMec fluorogenic cleavage; inhibition, % at 7.35 µM; hit rate 28% among 2,400; AID 2170;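 active = mean inhibition over replicate wells above the hit cutoff set for the earlier primary screen, cut at about 29% in these data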
CTSL1 counter: counter-screen for PFM18AAP inhibitors: confirmation of human cathepsin L inhibitors; shares compounds with PfM18AAP inh-1; purified cathepsin L1, Z-Leu-Arg-MCA fluorescence; inhibition, % at 5.96 µM; 2,400 tested, under 10 active;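 active = average inhibition across replicates above the hit cutoff set in the earlier primary screen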
Numbers stand for hits; . = inactive; / = no result shown. The list is not random: actives were taken first. Their share in the collection is about 2.6%.

SMILES	ABHD5 PLIN5 PPI	PfM18AAP inh-1	Granule exo inh	Rce1 inhib	Platelet DG rel	PfM18AAP inh-2	CTSL1 counter
COc1ccc(OC)c(C2NC(=S)NC3=C2N2CCC3CC2)c1 (stereo not given)	.	44.0	.	.	.	.	.
Cc1sc(-n2c(C)cc(/C=N/n3cnnc3)c2C)c(C#N)c1C	.	36.2	.	.	.	.	.
CCOc1ccccc1N(CC(=O)NCCSCc1ccco1)S(=O)(=O)c1ccccc1	.	.	.	.	.	/	/
CN=c1scc(-c2ccc(F)cc2)n1/N=C/c1ccc(O)c(O)c1	.	54.0	.	/	/	48.4	.
COc1ccc(OC)c(Nc2cc(C)nc3ccccc23)c1	.	.	.	.	.	/	/
CCc1nnc(N/N=C/c2ccc(N3CCC(C)CC3)c([N+](=O)[O-])c2)n1N	.	48.0	.	.	.	.	.
COc1ccc(S(=O)(=O)NCCC(=O)N2CCCN(C)CC2)cc1	.	/	.	/	/	/	/
Cc1cccc(C(=O)NC(=S)Nc2ccccc2C(=O)O)c1	.	.	.	.	.	/	/
CCN1CCN(Cc2ccc(NC(=O)c3cc(NC(=O)c4cc(C)on4)cc(OC)c3)cc2C(F)(F)F)CC1	.	.	.	.	.	/	/
CCCCN=C1NN=C(c2ccc3c(c2)OCCO3)CS1	.	.	.	.	.	/	/
Cc1ccc(SCC(=O)O/N=C(\N)c2ccc([N+](=O)[O-])cc2)cc1	.	.	.	.	.	/	/
CC(=O)Nc1ccc(NC(=O)CSc2nccn2Cc2ccco2)cc1	.	.	.	.	.	/	/
CCOC(=O)N1CCN(C(=O)C2COc3ccccc3O2)CC1 (stereo not given)	.	.	.	.	.	/	/
COc1cc(/C=N/NC(=O)c2ccncc2)cc(OC)c1OC	.	.	.	.	.	/	/
COc1ccc(Nc2ccccc2C(=O)O)cc1	.	.	.	.	.	/	/
Clc1cccc(CSc2nnc(-c3c[nH]c4ccccc34)o2)c1	.	.	.	.	/	/	/
O=C1OCC=C1NNC(=O)c1cccnc1	.	55.1	.	.	.	69.3	.
COCCCNC(=O)CS(=O)Cc1nc(-c2cccc(OC)c2)oc1C (stereo not given)	.	.	.	.	.	/	/
CCCCn1c(-c2csc3c2CCC(C)C3)n[nH]c1=S (stereo not given)	.	.	.	.	.	/	/
Cc1ccc(C)c(NC(=O)NNS(=O)(=O)c2ccc(C)c(C)c2)c1	.	.	.	.	.	/	/
FC(F)(F)c1cc(-c2ccc3c(c2)OCO3)nc(NCc2ccco2)n1	.	37.3	.	/	.	.	.
Oc1ccc(/C=N/N(Cc2ccccc2)c2ccccc2)c(O)c1O	.	49.6	.	.	.	.	.
Cn1c(SCC(=O)NC2CC2)nnc1-c1ccco1	.	.	.	/	/	/	/
COCCCNC(=S)NNC(=S)NCCCOC	.	32	.	.	.	.	.
Oc1ccc(N2CCN(CC(O)c3ccccc3)CC2)cc1 (stereo not given)	.	51.5	.	.	.	.	.
SMILES	ABHD5 PLIN5 PPI	PfM18AAP inh-1	Granule exo inh	Rce1 inhib	Platelet DG rel	PfM18AAP inh-2	CTSL1 counter
C=CCNC(=S)NNc1nc(N2CCCC2)nc(N2CCCC2)n1	.	54.0	.	.	.	.	.
Cc1cccc(NC(=S)NCCc2ccccc2)n1	.	37.8	.	.	.	.	.
O=C1CC(N2CCN(Cc3ccc4c(c3)OCO4)CC2)C(=O)N1Cc1ccc(N2CCCC2=O)cc1 (stereo not given)	.	.	.	.	.	/	/
CCOc1ccc(S(=O)(=O)Nc2ncn[nH]2)cc1	.	46.4	.	.	.	32.6	.
COC(=O)CNC(=O)CNC(=O)c1nn(-c2ccc(OC)c(Cl)c2)c(=O)c2ccccc12	.	.	.	.	.	/	/
CCCN(C(=O)c1ccc(-n2cncn2)c([N+](=O)[O-])c1)C1CCS(=O)(=O)C1 (stereo not given)	.	/	.	/	/	/	/
CCN(CC)c1cc2c(c3c1ccn3C)C1CCC2O1 (stereo not given)	.	/	.	/	/	/	/
O=C(CC1SC2=NCCN2C1=O)Nc1ccc(Cl)cc1 (stereo not given)	.	.	.	.	.	/	/
O=C(O)c1ccc(O)c(N2C(=O)Nc3ccccc3N2O)c1	.	49.5	.	.	.	.	.
Oc1cccc(Nc2nc(-c3ccccc3Cl)nc3ccccc23)c1	.	.	.	.	.	/	/
N#CC1=C(N)SC(N)=C(C#N)C1C1CC=CCC1 (stereo not given)	.	35.8	.	.	.	.	.
O=C(O)c1cccc(CN2C(=O)SC(Nc3cccc4ccccc34)C2=O)c1 (stereo not given)	.	34	.	.	.	.	.
C/C(=N\Nc1ccc([N+](=O)[O-])cc1)c1ccc(N)cc1	.	33.0	.	.	.	.	.
CCOC(=O)CC1Sc2ccccc2NC1=S (stereo not given)	.	36.6	.	.	.	.	.
O=C(CSc1nnc(C2COc3ccccc3O2)o1)N1CCCC1 (stereo not given)	.	.	.	.	.	/	/
Nc1nc(Nc2ccc(Cl)cc2)n[nH]1	.	32.0	.	.	.	.	.
COc1ccc(C(C)=O)cc1CSc1nc2ccccc2c(=O)n1-c1ccccc1C	.	43.3	.	.	.	.	.
COc1ccc(OC)c(NC(=O)NNC(=O)c2cc3occc3[nH]2)c1	.	56.4	.	.	.	35.2	.
Cc1ccc(NC(=O)CSc2nc3c(c(=O)[nH]2)CN(Cc2ccc(F)cc2)CC3)cc1C	.	.	.	.	.	/	/
Cc1ccc2c(c1)c(N=NC(N)=S)c(O)n2Cc1ccccc1	.	.	.	.	.	/	/
O=C(OCC(=O)N1CCN(C(=O)c2ccco2)CC1)c1cc(-c2ccc(Cl)c(Cl)c2Cl)nc2ccccc12	.	.	.	.	.	/	/
O=C(NC(=S)N1CCCc2ccccc21)c1ccc(Br)cc1	.	.	.	.	.	/	/
Cc1cc(C)nc(SCC(=O)c2ccc(O)c(O)c2)n1	.	49.6	.	.	.	.	.
COc1ccc(C(=O)NNC2=CC(=O)CC(C)(C)C2)cc1OC	.	40.0	.	.	.	.	.
COc1cc(-c2cc(C(=O)Nc3cccc(S(=O)(=O)N(C)C)c3)c3ccccc3n2)cc(OC)c1OC	.	.	.	.	.	/	/
SMILES	ABHD5 PLIN5 PPI	PfM18AAP inh-1	Granule exo inh	Rce1 inhib	Platelet DG rel	PfM18AAP inh-2	CTSL1 counter
COc1ccc(N2C(=O)/C(=C/N(C)C)NC2=S)cc1	.	80.1	.	/	.	69.4	.
Cc1nn(C)c(C)c1N=Cc1c(O)ccc2ccccc12	.	.	.	.	.	/	/
NS(=O)(=O)c1ccc(CCNC(c2ccccc2)c2ccccc2)cc1	.	.	.	.	.	/	/
O=S(=O)(NNc1ccc(F)cc1F)c1cccc(Cl)c1	.	36.1	.	.	.	.	.
C/C(=N\Nc1ccc(Cl)c(C(=O)O)c1)c1cccc([N+](=O)[O-])c1	.	35.9	.	.	.	.	.
Cc1cccc(N2CC(O)(c3cccs3)[N+]3=C2CCCC3)c1C (stereo not given)	.	.	.	.	.	/	/
CCCc1cc(=O)oc2c(C)c(OCC(=O)N3CCC(C(=O)O)(c4ccccc4)CC3)ccc12	.	.	.	.	.	/	/
CN(C)S(=O)(=O)c1ccc(C(=O)N2CC(=O)Nc3ccc(F)cc3C2c2ccc(F)cc2)cc1 (stereo not given)	.	.	.	.	.	/	/
CC(C)c1cc2c(c(O)c1O)[C@@]13CCCC(C)(C)C1CC2OC3=O (stereo not given in full)	.	68	.	.	.	48	.
COC(=O)c1cc(C)nc(Nc2nc(C(N)Cc3ccc(Cl)cc3)cs2)n1 (stereo not given)	.	/	.	/	/	/	/
O=C(CCNS(=O)(=O)c1ccc2ccccc2c1)NCCOc1ccccc1	.	/	.	/	/	/	/
